Pf growth 96h: P. falciparum growth inhibition at 96 hours | hit rate 6.9% among 320,000 | P. falciparum luciferase reporter growth, 96 h | Potency, µM (top dose mostly 28.7 µM), most hits filed as inhibitors
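Parasite growth measured via integrated firefly luciferase reporter in P. falciparum. Infected erythrocytes at 2% hematocrit, 0.05% parasitemia final were treated 96 hours at 37 C under 5% CO2, and luminescence was read.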
Pf growth 48h: inhibits P. falciparum growth in the first generation, 48 h. P. falciparum luciferase growth in erythrocytes, 48 h. Potency, µM (doses to about 28.7 µM), actives largely listed as inhibitors. hit rate 5.9% among 310,000. AID 504832
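Compounds are pin-transferred into medium, infected erythrocytes (2% hematocrit, 0.1% parasitemia final) are added, and plates sit one parasite generation at 37 C in 5% CO2. Detection reagent is then added and luminescence measured.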
LmPK inh: inhibitors of Leishmania mexicana pyruvate kinase; purified LmPK, Kinase-Glo ATP luminescence, 1 h; Potency, µM (highest dose often 57.5 µM), most hits filed as inhibitors; Q27686; hit rate 0.37% among 290,000; AID 1721
Target sequence (Q27686 whole entry, looked up): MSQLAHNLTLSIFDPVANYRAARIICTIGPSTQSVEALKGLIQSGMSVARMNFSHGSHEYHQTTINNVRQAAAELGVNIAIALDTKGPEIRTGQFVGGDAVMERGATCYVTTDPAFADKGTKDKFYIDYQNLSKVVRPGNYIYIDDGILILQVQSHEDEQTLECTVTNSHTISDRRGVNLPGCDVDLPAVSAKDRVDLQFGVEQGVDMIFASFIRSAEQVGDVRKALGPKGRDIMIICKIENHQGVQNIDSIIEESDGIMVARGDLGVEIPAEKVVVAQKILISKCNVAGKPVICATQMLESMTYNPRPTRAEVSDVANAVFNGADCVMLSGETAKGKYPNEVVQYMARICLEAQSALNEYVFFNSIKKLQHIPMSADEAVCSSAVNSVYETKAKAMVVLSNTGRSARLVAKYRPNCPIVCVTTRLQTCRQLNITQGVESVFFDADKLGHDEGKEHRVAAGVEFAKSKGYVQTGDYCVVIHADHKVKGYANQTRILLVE
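Purified LmPK (0.1 nM) with 0.5 mM PEP and 0.1 mM ADP in imidazole buffer pH 7.2 with MgCl2/KCl, 1 h at room temperature. ATP formed was read by luciferase luminescence and normalized to no-enzyme and uninhibited controls.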
Shiga inhibitor: blocks Shiga toxin action in Vero cells | Vero cells, Shiga toxin protein synthesis inhibition reporter | inhibition, % at 38.7 µM | hit rate 9.2% among 290,000 | AID 2315; in the data active means inhibition mostly above about 28%, no sharp cut-off; inactive means mostly below about 43%
Cycloheximide cs: affects cycloheximide protein synthesis inhibition readout, counter-screen; cell reporter, cycloheximide protein synthesis inhibition counterscreen; max response, %; hit rate 12% among 300,000; AID 2314; in the data active means max response mostly above about 13%, no sharp cut-off; inactive means mostly below about 14%; further: read at 38.3 µM for the half of the compounds with a filed dose
Numbers stand for hits; . = inactive; ? = inconclusive; / = no result shown. An excerpt weighted towards active compounds, which were near 22% of everything screened. Unless noted, the call rests on the fitted dose curve; in most records, active means well fitted inhibition curve with a large enough effect; inconclusive means small, poorly fitted or top-dose-only effect, or another doubt; inactive means no such curve, though single readings can be large or run the other way.

SMILES | Pf growth 96h | Pf growth 48h | LmPK inh | Shiga inhibitor | Cycloheximide cs
COC(=O)C1=NN(c2ccccc2)C2(S1)SC(C(C)=O)=C(C)N2c1ccccc1 (stereo not given) | . | ? | . | . | .
COCCn1c(SCC(=O)Nc2ccccc2)nnc1-c1ccoc1C | . | . | . | . | .
CCC1CCCCN1S(=O)(=O)c1ccc2c(c1)CCN2C(=O)C1CCC1 (stereo not given) | / | 9.28µM | . | . | .
C/C(=N\NC(=O)c1cccc(C)c1)c1cccc(NC(=O)c2ccco2)c1 | . | . | . | . | 19
Cc1nc2ncnn2c(N2CCCC(C(=O)Nc3ccc4c(c3)CCC4)C2)c1C (stereo not given) | . | 5.2µM | . | . | .
CC(C)N(C(=O)CN1C(=O)NC(c2ccccc2)(c2ccccc2)C1=O)C(C)C | ? | . | . | . | .
CC(=O)c1cc(C(=O)Nc2ccc3ccccc3c2)c(C)o1 | . | . | . | . | .
C=CCN(C(C(=O)OC)C(C)C)S(=O)(=O)CCl (stereo not given) | / | / | / | . | .
O=C(Nc1ccccc1)c1ccc(-c2ccc(F)cc2)s1 | . | . | . | 88 | 36
CCS(=O)(=O)c1nnnn1-c1ccccc1S(C)(=O)=O | / | 9.3µM | . | . | .
COC(=O)CNC(c1ccccc1)c1cc(C)ccc1NC(=O)CNC(=O)OCc1ccccc1 (stereo not given) | / | 13µM | . | . | .
O=C(NNC(=O)C1CC1)c1ccccc1[N+](=O)[O-] | . | . | . | . | .
CCc1nn(-c2ccccc2)c2c1-c1cc(OC)c(OC)cc1C1(N2)C(=O)Nc2ccccc21 (stereo not given) | 2.62µM | / | . | . | .
O=C(COC(=O)c1ccc([N+](=O)[O-])s1)Nc1ccccc1 | . | . | . | . | .
COc1ccc(NC(=O)N2CCN(c3nc(-c4cccc(OC)c4)cs3)CC2)cc1 | ? | 10.4µM | . | . | .
COc1cccc(-c2csc(N3CCN(C(=O)Nc4ccc(Cl)cc4)CC3)n2)c1 | . | ? | . | 45.3 | 28.4
COc1ccccc1C(=O)Nc1ccc2oc(-c3ccc(F)cc3)nc2c1 | 10µM | . | . | . | .
CC(=O)Oc1ccc(C(=O)Nc2cccc(C(=O)c3ccc(C)c(C)c3)c2)cc1 | . | 12µM | . | . | .
Cc1nc(N2CCOCC2)c2cc(-c3ccccc3)sc2n1 | ? | / | . | . | 14.1
CN1CCc2nc(NC(=O)c3cccc(S(=O)(=O)N4CCc5ccccc54)c3)sc2C1 | . | 5.9µM | . | . | .
Cn1c(N)c(C(=O)COC(=O)c2ccc(Br)o2)c(=O)n(C)c1=O | . | . | . | . | .
CC(=O)N1CCN(c2ccc(NC(=O)c3ccc([N+](=O)[O-])cc3)cc2)CC1 | . | . | . | . | .
CC1(C)Cc2c(cnn2-c2ccccc2)C(NC(=O)CCCN2CCCC2=O)C1 (stereo not given) | . | . | . | . | .
N/C(=N\OC(=O)COc1ccccc1)c1ccccn1 | . | . | . | 65.7 | 33.9
Cc1ccccc1/C=C/C12NC(=O)CN1c1ccccc1C2(C)C (stereo not given) | ? | ? | . | . | 24
SMILES | Pf growth 96h | Pf growth 48h | LmPK inh | Shiga inhibitor | Cycloheximide cs
Brc1ccc(N/N=C(/N=Nc2nn[nH]n2)c2ccccc2)cc1 | 1.85µM | 3.29µM | ? | . | 19.0
CCOC(=O)[C@H]1[C@H]2COc3ccc(Br)cc3[C@@H]2N2C(=O)CN(Cc3ccc(F)cc3)C(=O)[C@@]12C | ? | 13µM | / | / | /
N#C/C(=N\Nc1ccc(F)cc1)C(=O)C1CC1 | . | . | . | . | .
CCC(=O)Nc1ccc(C(=O)NNC(=O)C2CCCCC2)cc1 | . | . | . | . | .
COC(=O)c1ccc(N2CCCCC2)c(NC(=O)c2ccco2)c1 | . | ? | . | . | .
COC(=O)c1ccc(/C=N/NC(=O)C(=O)NCC2CCCO2)cc1 (stereo not given) | . | . | . | . | .
Cc1ccc(C)c(NC(=O)CCc2c(C)nn(-c3ccc(N4CCCCC4)nn3)c2C)c1 | ? | . | . | . | .
CC(C)Cc1nc(N2CCN(C(=O)c3ccco3)CC2)c(C#N)c2c1CCC2 | . | 2.33µM | . | . | .
C/C(=N\NC(=S)NCc1ccccc1)c1ccc(Cl)s1 | ? | ? | . | . | .
CCOc1cccc(C(=O)NC(=S)Nc2cccc(C)c2)c1 | ? | . | . | 65.5 | .
Cc1cccc(NC(=O)c2c(NC(=O)c3ccccc3)sc3c2CCCC3)c1 | / | / | / | . | .
CC(=O)Nc1ccc(S(=O)(=O)N(C)C2CCN(C)CC2)cc1 | . | . | . | . | .
O=C(c1ccccn1)N1CCCC(N2CCN(c3cccc(C(F)(F)F)c3)CC2)C1 (stereo not given) | . | ? | . | 41 | 20
Cc1ccc(N=Cc2cc3c(cc2O)OC(N)=C(C#N)C3c2ccccc2)cc1 (stereo not given) | . | . | . | . | .
CCCCCn1c(=N)c(S(=O)(=O)c2ccc(Cl)cc2)cc2c(=O)n3cccc(C)c3nc21 | . | 1.85µM | . | . | .
COCCCn1cc(C(=O)c2cc(OC)ccc2OCC(=O)Nc2cc(C)on2)cc(C#N)c1=O | / | . | . | . | .
CCc1cc(Cn2nc(-c3ccccc3)cc2C(=O)O)on1 | . | . | / | / | /
Oc1c(C=Nc2ccccc2)sc(=S)n1Cc1ccccc1 | . | . | . | . | .
c1ccc(-c2cnc(CSc3nnc4ccccn34)o2)cc1 | / | . | . | 53 | 40
CCOC(=O)N1CCN(C(=O)CSc2ccc(-c3cccc(OC)c3)nn2)CC1 | . | . | . | . | .
Cc1cccc(OCC(=O)Nc2c3c(nn2C(C)(C)C)CS(=O)(=O)C3)c1 | . | . | . | . | .
COc1ccc(CNC(=O)CCn2c(C)csc2=O)cc1 | . | . | / | / | /
COc1ccc(Cl)cc1NC(=O)CN1CCN(S(=O)(=O)N2CCCCC2)CC1 | ? | ? | . | . | .
CCCCCCCSc1nsc(N)n1 | . | . | . | 65 | .
Cc1ccc2nsnc2c1NC(=O)COc1ccccc1 | ? | ? | . | . | .
SMILES | Pf growth 96h | Pf growth 48h | LmPK inh | Shiga inhibitor | Cycloheximide cs
O=C(CCCN1Cc2ccccc2C1)c1ccc(F)cc1 | 5.2µM | . | . | . | .
COc1cccc(OCc2nc(-c3ccc(Br)o3)no2)c1 | . | . | . | . | 28
NC(=O)c1ccc(C(F)(F)F)n(Cc2ccc(Cl)cc2)c1=O | ? | . | . | . | 25
Cc1ccccc1S(=O)(=O)Cc1ccc(C(=O)NC(C)c2ccccc2)o1 (stereo not given) | ? | . | . | . | .
CCn1c(Cn2nnc(-c3ccccc3)n2)nnc1SCC(=O)Nc1ccc(C(C)=O)cc1 | ? | ? | . | 57 | 44
COCc1ccc(C(=O)N2CCCC(C(=O)c3ccc(SC)cc3)C2)s1 (stereo not given) | ? | . | . | . | .
CCCOc1ncnc2c1[nH]c1ccc(OC)cc12 | . | . | . | 68 | 49
Cc1ccc(NS(=O)(=O)c2cccc3nsnc23)cc1 | . | ? | . | . | .
O=C(CCCc1cccs1)Nc1nc2c(s1)CCCC2 | . | . | . | 30.1 | 57.4
Cc1ccc2cc(NC(=O)c3cccc(F)c3)ccc2n1 | . | . | . | 75.1 | 39.1
O=c1c2ccccc2nc(SCc2nc3ccccc3s2)n1Cc1ccco1 | . | . | . | . | .

Bioassay records (PubChem)
